Source: PubChem
G9a inh: qHTS Assay for Inhibitors of Histone Lysine Methyltransferase G9a; Histone-lysine N-methyltransferase EHMT2 (Homo sapiens), Q96KQ7; G9a H3K9 monomethylation, AlphaScreen, 2 h; Potency, µM (series often up to 102 µM), actives largely listed as inhibitors; hit rate 8.8% among 350,000; AID 504332, 2011; further: nearly all actives have a fitted effect of over 75% in size
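Quantitative HTS format: methyltransferase activity on a biotin-tagged H3K9 peptide is measured by AlphaScreen, using a rabbit anti-monomethyl-H3K9 antibody with streptavidin donor and anti-IgG acceptor beads. Final levels are 20 nM enzyme, 500 nM peptide, 20 uM SAM; 2 h RT.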
JMJD2A Tudor inh: qHTS Assay for Inhibitors of JMJD2A-Tudor Domain. AlphaScreen JMJD2A-Tudor / H3K4me3 peptide binding. Potency, µM (series often up to 114 µM), most hits filed as inhibitors. hit rate 4.4% among 390,000. AID 504339, 2011; further: nearly all actives have a fitted effect of over 50% in size
PI5P4Ka inh: qHTS for Inhibitors of phosphatidylinositol 5-phosphate 4-kinase (PI5P4K); AID 652105, 2013; PI5P4Kalpha enzyme, ADP-Glo luminescence, 60 min; stronger effect = lower value; hit rate 1.2% among 330,000; max response, %; Phosphatidylinositol 5-phosphate 4-kinase type-2 alpha (Homo sapiens), P48426; active means max response of -50% or lower; inconclusive means between -30% and -50%; inactive means -30% or higher; further: value at the top dose of about 77 µM
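PI5P4Kalpha ADP-Glo assay; 5 microM ATP final; 60 min RT reaction; HEPES pH 7.4/EGTA/CHAPS, 5% DMSO; controls lacking substrate or enzyme; luminescent end-point.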
BAZ2B inh: qHTS Assay for Inhibitors of BAZ2B; hit rate 4.4% among 360,000; Potency, µM (titrated, usually from 114 µM), actives largely listed as inhibitors; AID 504333, 2011; AlphaScreen BAZ2B-H3K14Ac peptide displacement; further: nearly all actives have a fitted effect of over 60% in size
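In this displacement format the biotinylated H3(5-23) peptide acetylated at Lys14 serves as ligand at 50 nM, with BAZ2B at 50 nM in PBS pH 7.4 containing 0.01% Tween-20. Donor and acceptor beads are 10 ug/mL final.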
HP1b chromo inh: HTS for Inhibitors of HP1-beta Chromodomain Interactions with Methylated Histone Tails; Chromobox protein homolog 1 (Homo sapiens), P83916; AlphaScreen HP1-beta / biotin-H3K9me3 peptide binding; Potency, µM (highest dose often 114 µM), hits mostly inhibitors; hit rate 0.56% among 390,000; AID 540317, 2011; further: nearly all actives have a fitted effect of over 70% in size
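AlphaScreen: HP1-beta (50 nM) preformed 30 min with biotin-H3(1-18)K9me3 peptide (50 nM) in PBS pH 7.4, 0.01% Tween-20. Compound added for 30 min at RT, then streptavidin donor/nickel chelate acceptor beads (10 ug/mL) for 30 min.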
PLK1 PBD block: qHTS for Inhibitors of PLK1-PDB (polo-like kinase 1 - polo-box domain): Primary Screen | AID 720504, 2013 | Serine/threonine-protein kinase PLK1 (Homo sapiens), P53350 | hit rate 2.8% among 360,000 | Plk1 PBD binding of FITC phosphopeptide, fluorescence polarization | Potency, µM, actives largely listed as inhibitors; further: series mostly up to about 57 µM; nearly all actives have a fitted effect of over 65% in size
Target sequence (P53350 whole entry, looked up, the tested form may be a part): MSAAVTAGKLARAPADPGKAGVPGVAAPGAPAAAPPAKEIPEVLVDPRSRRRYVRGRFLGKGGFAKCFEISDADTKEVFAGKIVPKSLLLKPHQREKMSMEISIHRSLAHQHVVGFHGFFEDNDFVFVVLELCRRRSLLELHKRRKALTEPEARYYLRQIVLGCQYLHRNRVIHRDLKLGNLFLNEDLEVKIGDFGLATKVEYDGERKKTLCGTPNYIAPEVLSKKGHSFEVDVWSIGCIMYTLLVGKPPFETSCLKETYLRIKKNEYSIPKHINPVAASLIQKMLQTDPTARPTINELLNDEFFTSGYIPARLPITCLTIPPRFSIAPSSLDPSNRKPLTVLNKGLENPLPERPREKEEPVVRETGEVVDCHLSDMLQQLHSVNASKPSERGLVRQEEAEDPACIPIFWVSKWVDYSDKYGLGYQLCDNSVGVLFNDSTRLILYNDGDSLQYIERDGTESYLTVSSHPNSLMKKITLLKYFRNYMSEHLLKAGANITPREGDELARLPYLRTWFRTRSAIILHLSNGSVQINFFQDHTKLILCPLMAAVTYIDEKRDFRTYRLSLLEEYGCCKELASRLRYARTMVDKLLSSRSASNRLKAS
Numbers stand for hits; – = inactive; ? = inconclusive; · = not tested or not shown; [ ] = remark or other dose. Most compounds without a hit are left out; they make up all but 12% or so of the library. Unless noted, the call rests on the fitted dose curve; in most records, active means well fitted curve in the direction sought with a large enough effect; inconclusive means small, poorly fitted or top-dose-only effect, or another doubt; inactive means no such curve, though single readings can be large; an effect the other way counts as inactive or inconclusive.

SMILES | G9a inh | JMJD2A Tudor inh | PI5P4Ka inh | BAZ2B inh | HP1b chromo inh | PLK1 PBD block
COc1ccc(Nc2cc(C)c3c(O)cccc3n2)cc1 | · | –[11.4 µM] | – | 45µM | – | 27µM
COC/C=C/C1=CC2=CC(=O)C(C)(OC(=O)c3ccco3)C(=O)C2=CO1 (stereo not given) | ? | · | · | 50µM | · | ·
COc1ccc(S(=O)(=O)N2CCOCC2)cc1NC(=O)Cc1ccc(F)cc1 | · | · | – | · | · | –
COCCNC(=O)C1(C)CCCN(Cc2cc(-c3ccccc3)nn2C)C1 (stereo not given) | · | · | – | · | · | –
COc1ccc(CCNCC(=O)Nc2ccc(C(=O)N3CCCCC3)cc2)cc1 | 8.91µM | 1.41µM | – | 39.8µM | ? | –
CCOc1ccccc1N(C)C(=O)Cn1cnc2sc(C)c(S(=O)(=O)N3CCC(C)CC3)c2c1=O | – | – | · | – | – | ·
COc1ccc(OC)c(/C=N/NC(=O)c2[nH]nc3c2CCc2ccccc2-3)c1 | – | – | -51 | – | – | –
COc1cc(C)c(NC(c2ccccc2)c2ccccc2)cc1OC | 28.2µM | 44.7µM | – | 39.8µM | ? | –
CC1CCCN(c2nc3ccccc3nc2C(C#N)S(=O)(=O)c2cccs2)C1 (stereo not given) | ? | ? | · | ? | – | ?
O=C(CCCCCNC(=O)c1ccccc1)N/N=C/c1ccc(O)cc1O | – | – | – | – | – | –
COC(=O)c1c(C(=O)OC)c(-c2ccc(Cl)cc2)n2c1CS(=O)(=O)C2 | – | ? | – | – | – | 4.2µM
O=C(/C=C/c1ccc(Cl)cc1)NC(=S)NN1CCCCC1c1cccnc1 (stereo not given) | 22µM | · | · | ? | · | ·
Cc1ccc(C)c(NC(=S)NCc2ccccc2)c1 | – | – | – | – | – | –
Cc1c(C#N)c(NC(=O)CCl)n(Cc2ccccc2)c1C | 56µM | – | – | ? | – | –
O=C(O)CSc1cc(NS(=O)(=O)c2cccc([N+](=O)[O-])c2)c2ccccc2c1O | 2.5µM | –[11.4 µM] | – | ? | 10µM | 1.5µM
C[N+]1(C)C2CCC1CC(OC(=O)C(O)c1ccccc1)C2 (stereo not given) | –[2.33 µM] | · | · | · | · | ·
CCOc1ccc2nc(Cl)c(C3CC(c4ccc(C)cc4)=NN3C(=O)CCC(=O)O)cc2c1 (stereo not given) | – | 79µM | · | ? | – | ·
Cc1cccc(C(C)C)c1NC(=O)c1ccc2c(c1)CCN2S(C)(=O)=O | – | – | · | – | – | ·
CN(Cc1ccccc1)C(=O)c1ccc(NC(=O)Cc2ccc(NC(=O)C3CCCN(C(=O)c4ccccc4)C3)cc2)cc1 (stereo not given) | · | – | – | · | – | –
Cc1cccc(NC(=O)CSc2c3c(nc4ccccc24)CCC3)n1 | – | – | – | – | – | –
CCN(CC)c1ccc(N=Cc2ccc(N(CC)CC)cc2O)cc1 | ? | 40µM | – | 18µM | ? | –
Cc1cc(C)n(-c2nc3ccccc3nc2Nc2ccc(Cl)c(C(=O)OC(C)C)c2)n1 | – | – | · | – | – | ·
N#Cc1cccc(NC(=O)N2CC3(CCN(C(=O)c4ccco4)CC3)C2)c1 | –[12.7 µM] | · | · | · | · | ·
O=c1c2cn[nH]c2nc(SCc2cc(=O)n3cc(Br)ccc3n2)n1-c1ccc(Br)cc1 | ? | – | · | – | – | 21.2µM
CCn1nc(C(=O)OCC(=O)c2ccc3c(c2)OCCO3)c2ccccc2c1=O | ? | 50µM | – | – | – | 21µM
SMILES | G9a inh | JMJD2A Tudor inh | PI5P4Ka inh | BAZ2B inh | HP1b chromo inh | PLK1 PBD block
CC1=NOC2(C1)N(C)c1ccccc1C2(C)C (stereo not given) | – | – | · | – | – | –
CC(c1ccccc1)N1CCc2[nH]c(=S)[nH]c(=O)c2C1 (stereo not given) | 40µM | – | – | – | – | –
COc1ccc(C(=O)N/C(=C\c2cn(S(=O)(=O)N(C)C)c3ccccc23)C(=O)NCCCn2ccnc2)cc1 | – | ? | – | 32µM | – | –
CC1CN(CCOCCSc2ccc(Cl)cc2)CC(C)O1 (stereo not given) | ? | 8.9µM | – | 50µM | ? | –
COc1ccccc1-c1c(C)nn2c(N3CCN(c4ccc(F)cc4)CC3)cc(C)nc12 | – | – | · | – | – | ·
Cc1ccc(-n2nc(C)c(Sc3ccccc3[N+](=O)[O-])c2N)cc1 | 10µM | ? | – | 35.5µM | ? | 2.38µM
O=c1[nH]sc2ccccc12 | 1.8µM | 32µM | -93 | 50µM | – | 5.3µM
CCC(=O)N1c2ccc(S(=O)(=O)CCC(=O)Nc3ccc(Br)c(C)c3)cc2CC1C (stereo not given) | 14µM | 22µM | · | · | – | ·
NC(=O)c1cc[n+](CC2=C(C(=O)O)N3C(=O)[C@@H](NC(=O)[C@@H](c4ccccc4)S(=O)(=O)[O-])[C@H]3SC2)cc1 | 3.8µM | · | · | · | · | ·
COc1ccc(C2NN=C(c3c[nH]c4ccccc34)C2O)cc1 (stereo not given) | 22.4µM | ? | – | ? | – | –
CN1CCN(C(=O)c2cc(Cl)cc(Cl)c2NC(=O)c2ccco2)CC1 | – | – | – | – | – | 27µM
Cc1cccc2cc(C(c3nnnn3Cc3ccc4c(c3)OCO4)N3CCCC3)c(=O)[nH]c12 (stereo not given) | 18µM | – | – | – | – | –
Cc1cc(C(c2nnnn2Cc2ccccc2)N2CCOCC2)c(C)n1-c1ccc2c(c1)OCO2 (stereo not given) | 40µM | ? | · | ? | ? | –
COc1ccc(C(=O)NCc2nnc(SCC(=O)N3CCCC3)o2)cc1 | – | – | – | – | – | –
COC(=O)CCC(=O)OC1(C)C(=O)C2=CN(C3CC3)C(c3ccc(OC)cc3)=CC2=C(Br)C1=O (stereo not given) | · | ? | – | · | – | 27µM
Cc1ccc(NC(=O)c2c(C)nn(-c3ccccc3)c2-n2cccc2)c(Cl)c1 | – | – | · | – | – | ·
CCCCn1nnnc1C(c1ccccc1)N1CCN(c2ccc(C)cc2)CC1 (stereo not given) | · | · | – | · | · | –
CC(=O)Nc1ccc(OC(C)=O)cc1 | –[12.7 µM] | · | · | · | · | ·
CCN(C[C@H]1N[C@@](CC)(C(=O)OC)[C@H]2C(=O)N(C)C(=O)[C@@H]12)S(=O)(=O)c1ccc(OC)cc1 | · | ? | – | · | – | –
Cc1ccc(CNC(=O)Cn2nc(N3CCN(c4ccccc4)CC3)ccc2=O)cc1 | – | – | · | ? | – | ·
Cc1cnc(C2OCCO2)c2cccc(N)c12 | · | · | – | · | · | –
O=C1N=C(N2CCCC2)S/C1=C\c1ccccc1 | – | 56µM | – | – | – | 30µM
CCC1CN(C(=O)N2CCC(C(=O)NCc3ccc(OC)cc3OC)CC2)c2ccccc2O1 (stereo not given) | · | – | – | – | – | –
CC1Cc2ccccc2N1C(=O)c1cccnc1 (stereo not given) | 50µM | – | · | – | – | –
CC(C)(C)c1ccc(OCCSc2nc(-c3cccs3)nc3cc(=O)[nH]n23)cc1 | – | – | · | – | – | ·
